Compounds with a hit are over-represented: about 1.3% of the library has one in this group of screens.
3CLpro inhibitor = SARS-CoV 3CLpro protease inhibition. P0C6X7. recombinant SARS-CoV 3CLpro, quenched FRET peptide cleavage. inhibition, % at 6 µM. 0.14% of 290,000 active; in the data active means inhibition above about 12%
CCHFV vOTU inh = CCHFV vOTU protease inhibition. Pep-AMC fluorescence. inhibition, % at 11.5 µM. 0.55% of 370,000 active; in the data active means inhibition above about 30%; further: 0% = vehicle wells with enzyme and 100% = no enzyme wells
Vc quorum ag = induces V. cholerae light production without autoinducers. 0.16% of 350,000 active. V. cholerae BH1578 lux reporter, luminescence, 6 h. activation, % at 18.7 µM; in the data active means activation mostly above about 9.7%, no sharp cut-off
DUSP3 inh = blocks human VHR1 dual specificity phosphatase | P51452 | recombinant VHR phosphatase, pNPP absorbance | inhibition, % at 13.3 µM | 0.52% of 290,000 active | AID 1654; in the data active means inhibition above about 50%
Target sequence (P51452 whole entry, looked up): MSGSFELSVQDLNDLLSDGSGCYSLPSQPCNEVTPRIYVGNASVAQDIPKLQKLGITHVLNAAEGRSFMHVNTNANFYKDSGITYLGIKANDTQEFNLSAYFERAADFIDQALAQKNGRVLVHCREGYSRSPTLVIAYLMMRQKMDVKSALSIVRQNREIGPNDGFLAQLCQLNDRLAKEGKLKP
TcdB inh = TcdB glycohydrolase inhibition. 0.24% of 350,000 active. inhibition, % at 9.99 µM. TcdB glycohydrolase enzymatic assay, plate reader. P18177; in the data active means inhibition above about 10%
SSB-PriA inh = K. pneumoniae PriA-SSBct interaction inhibition; inhibition, % at 33 µM; 0.6% of 430,000 active; AID 1272365; AlphaScreen SSBct-PriA binding, biotinylated peptide; in the data active means inhibition mostly above about 37%, no sharp cut-off; inactive means mostly below about 20%;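 further: plate controls were negative control peptide for no effect and reference peptide for full effect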
* = called active by the depositor; i = inactive; / = no result given; ! = a repeat was not active.

SMILES	3CLpro inhibitor	CCHFV vOTU inh	Vc quorum ag	DUSP3 inh	TcdB inh	SSB-PriA inh
O=C(CN1CCCCC1)Nc1cccc(Cl)c1	-6	-15	-1	9	0	-15
CN(C)c1ccc(C2=C([O-])C(=C3C=CC(=[N+](C)C)C=C3)C2=O)cc1	/	/	/	/	/	4
S=c1[nH]nc(-c2ccccn2)n1N=Cc1ccc(Br)s1	/	/	/	/	/	79*
COc1ccc2nc(Nc3nc4ccc(S(C)(=O)=O)cc4s3)sc2c1	/	/	/	/	/	-6
COc1ccc(OC2CCN(C(=O)c3ccc(N4CCOCC4)cc3)C2)nn1 (stereo not drawn)	/	/	/	/	/	-4
Cc1cccc2sc(N3CC(OC(=O)c4cc(C5CC5)on4)C3)nc12	/	/	/	/	/	-6
CCOc1cc2[nH]c(=O)n(Cc3ccc(C(=O)NCCOC)cc3)c(=O)c2cc1OCC	5	-12	0	-14	1	104*
Cc1ccc2cc(CCNC(=S)NCCn3ccc4ccccc43)c(=O)[nH]c2c1	/	/	/	/	/	46*
Cc1ccc(NNC(=O)c2ccno2)cc1C	3	13	0	9	88*	-10
CCN1CCN(Cc2ccc(NC(=O)c3cc(NC(=O)c4cc5cccc(OC)c5o4)cc(OC)c3)cc2C(F)(F)F)CC1	/	14	0	15	1	73*
Cc1cc(NC(=O)CC(C)C)c(=O)n(Cc2c(F)cccc2Cl)c1	0	10	0	54*	0	-8
CCCc1cc(=O)oc2c3c(cc(OCC(=O)NCCCn4ccnc4)c12)OC(C)(C)CC3	5	-197	-1	21	11*	13
Cc1ccc2sc(N(CCCn3ccnc3)C(=O)c3ccco3)nc2c1C	/	/	/	/	/	88*
CCSc1nnc(NC(=O)C2CC2c2ccccc2)s1 (stereo not drawn)	0	9	0	-5	12*	-2
COc1ccc(C)cc1CN1C(=O)c2ccccc2C1=O	-4	7	i	53*	-1	-14
Cc1cccc(NC(=O)CSc2ccc(-c3ccccn3)nn2)c1	/	/	/	/	/	71*
Cc1ccc(N(CC(=O)N2CCCC2)S(C)(=O)=O)cc1C	-2	-8	-1	58*	0	-3
COc1ccc(-c2csc3nc(-c4ccc(C)cc4)oc(=O)c23)cc1OC	4	-5	0	92*	4	-15
O=C(c1ccco1)N(CCCn1ccnc1)c1nc2ccccc2s1	/	/	/	/	/	72*
O=S(=O)(CCc1ccccc1)N1CC(n2ccnn2)C1	/	/	/	/	/	-7
COc1ccc(N2CCn3c2nn(Cc2ccc(Br)cc2)c(=O)c3=O)cc1	/	/	/	/	/	-13
CCC(=NCC1CCCO1)c1c(O)n(-c2ccccc2)c(=O)[nH]c1=O (stereo not drawn)	2	-12	i	8	/	-17
COc1ccc(Br)c(C(=O)NCC(C)(OC)c2cccc(Cl)c2)c1 (stereo not drawn)	/	/	/	/	/	-8
Cc1nc(SCC(=O)Nc2ccc(Cl)cc2[N+](=O)[O-])nc(C)c1C	4	-3	0	1	/	39*
O=C(CSc1nc2ccccc2n2cnnc12)Nc1ccc(Br)cc1	/	/	/	/	/	-1
SMILES	3CLpro inhibitor	CCHFV vOTU inh	Vc quorum ag	DUSP3 inh	TcdB inh	SSB-PriA inh
CC(=O)N1CCc2c(sc(NC(=O)CCS(=O)(=O)c3ccc(C)cc3)c2C#N)C1	/	-7	4	/	-1	0
CCCN1CCC2(CC1)NC(C(=O)O)Cc1c2[nH]c2ccccc12 (stereo not drawn)	1	/	0	-14	/	-8
Oc1ccc(/C=N/Nc2ncnc3nc[nH]c23)cc1	2	9	-4	25	10*	/
COCCn1c(SCCN2CCOCC2)nc2c1c(=O)[nH]c(=O)n2C	-4	0	i	58*	0	-19
Cc1cc(C)c2nc(N(CCCN(C)C)C(=O)c3ccc(S(=O)(=O)N4CCCCCC4)cc3)sc2c1	/	22	-2	/	-1	36*!
COC1(CNC(=O)C2CC=CCC2)CCSC1 (stereo not drawn)	/	/	/	/	/	-2
O=C(COc1ccccc1F)N1CCN(C(=O)c2cnn3c2CCCC3)CC1	/	/	/	/	/	-19
COc1cc2[nH]c(C(=O)Nc3ccc(F)cc3)cc2c(OC)c1OC	-1	3	-1	53*	1	/
O=C(N=Nc1c(O)[nH]c2ccc([N+](=O)[O-])cc12)c1ccccc1Cl	3	-13	0	57*	0	-7
CC1CCCC(C)N1CCCNC(=O)c1ccc2c(c1)NC(=O)c1ccccc1S2 (stereo not drawn)	-3	18	0	58*	2	4

Source: PubChem (several laboratories)
